According to the supplement of paper PMC12669797:
Values joined by “and” are separate entries in the source; they are usually repeats but may differ in a detail not shown here. Equal entries are not always repeated. ± gives the standard deviation of the averaged measurements.

System: ES2
Test: cell viability relative to DMSO control (MTS) (fraction of DMSO control); higher = more viable cells / less growth inhibition
Details: 10 µM; 48 h
In short: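 After 24 h of growth in 96-well plates at 5000 cells per well, TOV-21G and ES2 clear cell carcinoma cells were treated for 48 h with a 367-compound […] library at 10 µM final concentration. Cell viability was measured by MTS assay and expressed relative to vehicle control wells as a fraction.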

SMILES	cell viability
CC(C)[C@@H]1NC(=O)[C@H](C)OC(=O)[C@@H](C(C)C)NC(=O)[C@@H](C(C)C)OC(=O)[C@H](C(C)C)NC(=O)[C@H](C)OC(=O)[C@@H](C(C)C)NC(=O)[C@@H](C(C)C)OC(=O)[C@H](C(C)C)NC(=O)[C@H](C)OC(=O)[C@@H](C(C)C)NC(=O)[C@@H](C(C)C)OC1=O [Valinomycin]	0.482
N.N.[Cl][Pt][Cl] [Cisplatin]	0.794
C[C@@H]1C[C@@H]([C@H](O)CC2CC(=O)NC(=O)C2)C(=O)[C@@H](C)C1 [Cycloheximide]	0.547
C[C@H]1CCC/C=C/[C@@H]2C[C@H](O)C[C@H]2[C@H](O)/C=C/C(=O)O1 [brefeldin A]	0.355
C[C@H]1O[C@@H](n2cnc3c(N)ncnc32)C[C@@H]1O [2',5'-dideoxyadenosine]	0.972
O=C1C2CCN(CC2)C1(CO)CO	1.01
CC1=C2C[C@H]3[C@@H](CC=C4C[C@@H](O)CC[C@@]43C)[C@@H]2CC[C@]12O[C@@H]1C[C@H](C)CN[C@H]1[C@H]2C [cyclopamine]	0.92
C#CCN(C)C(C)Cc1ccccc1 (stereo not drawn) [Deprenyl]	1.12
COc1ccc(C[C@H]2NC[C@H](O)[C@H]2OC(C)=O)cc1 [anisomycin]	0.394
C=C(C)[C@H]1Cc2c(ccc3c2O[C@@H]2COc4cc(OC)c(OC)cc4[C@@H]2C3=O)O1 [Rotenone]	0.491
CC(=O)N[C@H]1[C@@H](O[C@@H]2O[C@H](CC(O)[C@H]3O[C@@H](n4ccc(=O)[nH]c4=O)[C@H](O)[C@@H]3O)[C@H](O)[C@H](O)[C@H]2NC(=O)/C=C/CC(C)C)O[C@H](CO)[C@@H](N)[C@@H]1O (stereo partly drawn) [Tunicamycin]	1.19
CC[C@@]1(O)C(=O)OCc2c1cc1n(c2=O)Cc2cc3ccccc3nc2-1 [Camptothecin]	0.527
CC(C)(O)/C=C/C(=O)[C@](C)(O)[C@H]1[C@H](O)C[C@@]2(C)[C@@H]3CC=C4[C@@H](C=C(O)C(=O)C4(C)C)[C@]3(C)C(=O)C[C@]12C [Cucurbitacin I]	0.393
CC(C)(c1ccc(OCC2CO2)cc1)c1ccc(OCC2CO2)cc1 (stereo not drawn)	0.975
COC[C@H]1OC(=O)c2coc3c2[C@@]1(C)C1=C(C3=O)[C@@H]2CCC(=O)[C@@]2(C)C[C@H]1OC(C)=O [Wortmannin]	0.956 ± 0.059
C/C=C(/C)C(=O)O[C@H]1C(C)=C2[C@H]([C@@H]1OC(=O)CCCCCCC)[C@@](C)(OC(C)=O)C[C@H](OC(=O)CCC)[C@@]1(O)[C@H]2OC(=O)[C@@]1(C)O [Thapsigargin]	0.505
COC(=O)C1(OC)CC2OC1(C)n1c3ccccc3c3c4c(c5c6ccccc6n2c5c31)C(=O)N(C)C4 (stereo not drawn)	1 and 1.11
C[C@@]1(CO)[C@H](O)CC[C@@]2(C)[C@H]1CC[C@H]1C[C@@H]3C[C@@]12CC[C@]3(O)CO [Aphidicolin]	0.419
N[C@@H]1C[C@H]1c1cc(F)cc(F)c1OCc1ccccc1 [S2101 (LSD1 inhibitor II)]	0.792
CCC1(c2ccc(N)cc2)CCC(=O)NC1=O (stereo not drawn) [Aminoglutethimide]	1.08
NC(=S)N/N=C\c1coc2ccccc2c1=O.[Cl][Cu][Cl] [Akt Inhibitor XI]	1.23
O=C1NC(=O)c2c1c1c3ccccc3n3c1c1c2c2ccccc2n1[C@H]1CC[C@@H]3O1	0.973 and 1.25
C[C@@H]1O[C@@H](O[C@H]2C[C@@H](O)[C@]3(CO)[C@H]4[C@H](O)C[C@]5(C)[C@@H](C6=CC(=O)OC6)CC[C@]5(O)[C@@H]4CC[C@]3(O)C2)[C@H](O)[C@H](O)[C@H]1O [Ouabain]	0.439
